In the library only some 21% were active in any assay of this set; here they are far more common.
HCV inh: blocks hepatitis C virus; Potency, µM (top dose mostly 41.8 µM), for the others: top-dose activity change, negative = inhibition, actives largely listed as inhibitors; AID 651820; 3.4% of 340,000 active; Huh7.5.1 HCVcc-Cre infection, luciferase reporter, 44 h; also: potency is read from the fitted curve at half-maximal effect; % is scaled to controls: 0 for no effect and ±100 for the full control effect
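Infectious HCVcc-Cre (~0.5 moi) was added to cells just after compound, with cells seeded 4 h earlier at 1,000 per well. Luciferase activity after 44 h culture reported infection; substrate was incubated 15 min at room temperature before reading.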
Cycloheximide cs: affects cycloheximide protein synthesis inhibition readout, counter-screen | max response, % | 12% of 300,000 active | AID 2314 | cell reporter, cycloheximide protein synthesis inhibition counterscreen; in the data active = max response mostly above about 13%, no sharp cut-off; inactive = mostly below about 14%; also: read at 38.3 µM for the half of the compounds with a filed dose; 0% is about no effect
Pf growth 96h: P. falciparum growth inhibition at 96 hours. P. falciparum luciferase reporter growth, 96 h. Potency, µM (series often up to 28.7 µM), inactives show at the top dose activity change, negative = inhibition, usual class: inhibitors. 6.9% of 320,000 active; also: potency is read from the fitted curve at half-maximal effect; % is scaled to controls: 0 for no effect and ±100 for the full control effect
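Two-generation exposure (96 h) targets delayed-death phenotype. Reporter parasites carrying integrated firefly luciferase, in red cells at 2% hematocrit and 0.05% parasitemia final, kept at 37 C, 5% CO2; luminescence loss indicates inhibition.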
Pf growth 48h: P. falciparum growth inhibition at 48 hours (one generation). P. falciparum luciferase growth in erythrocytes, 48 h. Potency, µM (highest dose often 28.7 µM), without a hit: at the top dose activity change, negative = inhibition, most hits filed as inhibitors. 5.9% of 310,000 active. AID 504832; also: potency is read from the fitted curve at half-maximal effect; % is scaled to controls: 0 for no effect and ±100 for the full control effect
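Luminescence readout; reporter = integrated firefly luciferase in P. falciparum. RBC culture at 2% hematocrit, 0.1% parasitemia final, 37 C/5% CO2; decreased signal taken as growth inhibition.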
AMA1-RON2 inh: AMA1-RON2 (P. falciparum) interaction inhibition; AlphaScreen AMA1-biotinylated RON2 peptide binding; AID 720542; Potency, µM (series often up to 58.2 µM), inactives show at the top dose activity change, negative = inhibition, actives largely listed as inhibitors; 0.2% of 360,000 active;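 also: potency is read from the fitted curve at half-maximal effect; 0% = vehicle wells and -100% = peptide control; nearly all actives have a fitted effect of over 45% in size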
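AMA1 (3D7) with his tag at 25 nM final met compounds first, then biotinylated RON2 peptide at 25 nM; detection used donor plus acceptor beads, 10 µg/mL apiece, read by AlphaScreen after 30 min at room temperature.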
Shiga inhibitor: blocks Shiga toxin action in Vero cells; 9.2% of 290,000 active; AID 2315; Vero cells, Shiga toxin protein synthesis inhibition reporter; inhibition, % at 38.7 µM; in the data active = inhibition mostly above about 28%, no sharp cut-off; inactive = mostly below about 43%; also: 0% is about no effect
The depositor's hits bear a star; i = inactive; ? = inconclusive; nt = no result shown; ! = not active in a repeat; [ ] = another dose, or the depositor's remark. Unless noted, calls follow the shape of the dose curve; as a rule, active = well fitted curve in the direction sought with a large enough effect; inconclusive = small, poorly fitted or top-dose-only effect, or another doubt; inactive = no such curve, though single readings can be large; an effect the other way counts as inactive or inconclusive.

SMILES	HCV inh	Cycloheximide cs	Pf growth 96h	Pf growth 48h	AMA1-RON2 inh	Shiga inhibitor
CC(C)(C)c1ccc(C(=O)N2CCC2(C)C(=O)NS(=O)(=O)c2ccccc2Cl)cc1 (configuration not stated)	nt	nt	nt	nt	-0.9%	nt
CCOC(=O)C1CCN(C(=O)c2oc3ccc(S(=O)(=O)N4CC(C)CC(C)C4)cc3c2C)CC1 (configuration not stated)	4.47µM*	1.0	30.6%	2.33µM*	-5.9%	-2.4
COc1ccc2cc(C3c4cc(OC)c(OC)cc4CCN3C(=O)c3ccco3)c(=O)[nH]c2c1 (configuration not stated)	-5.2%	-7.9	25.8%	5.22µM*	-16.7%	-8.5
CC(=O)c1ccc(NC(=S)N2CCN(S(=O)(=O)c3ccc(F)cc3)CC2)cc1	4.1%	-2.2	31.3%	-18.4%	3.7%	0.8
O=c1nc(N2CCOCC2)nc(N/N=C/c2ccc3c(c2)OCO3)[nH]1	8.7%	-2.5	11.7µM*	1.4%	27.9%	-2.4
COc1ccccc1-n1nnnc1SC(C)C(=O)NC1CCCC1 (configuration not stated)	2.7%	nt	21.2%	-21.8%	6.1%	nt
Cc1csc(NC(=O)/C=C/c2ccc(C)o2)n1	10.5%	30.8*	141.7%	209.1%	-3.7%	72.8*
CCC(=O)N1CCc2cc(S(=O)(=O)N3CCc4ccccc4C3)ccc21	20.0%	-2.2	0.0%	nt	-10.4%	-15.6
COc1ccccc1C(c1nnnn1Cc1ccccc1)N1CCN(c2nc3ccccc3s2)CC1 (configuration not stated)	12.6µM*	-4.0	-5.2%[5.75 µM]	3.29µM*	-6.2%	17.4
CC(=O)N(/C=C1\SC(=S)N(c2ccccc2)C1=O)c1ccccc1	1.1%	9.5	4.4%	14.3%	-0.8%	40.0
CCS(=O)(=O)NCc1csc(-c2ccccc2)n1	13.7%	14.8*	48.0%	38.9%	-0.9%	9.9
COC(=O)[C@@]1(Cc2ccccc2)[C@@H]2C(=CC(=O)[C@H]2CC(=O)C(=O)N(C)C)CN1C(=O)c1ccccc1	?	-7.4	10.4µM*	?	-1.5%	-20.7
Cc1ccc(C(=O)NCCOc2cccc(C)c2)cc1	15.6%	36.6*	8.0%	44.5%	-8.0%	83.5*
O=C(C1CCCCC1)N1CCCC(c2nc(-c3ccc(F)cc3)no2)C1 (configuration not stated)	-2.2%	-1.8	?	17.1%	3.7%	4.4
COc1cc(/C=C/C(=O)O)cc(S(=O)(=O)Nc2ccc3c(c2)OCO3)c1OC	?	1.6	-15.4%	28.0%	-3.0%	-7.0
O=C(CCSC1=NCCCN1)c1ccc(F)cc1	-21.0%	nt	nt	nt	-4.8%	nt
CCC(=O)N1CCN(c2ccc(NC(=O)COc3ccccc3Cl)cc2)CC1	11.2µM*	-2.4	5.86µM*	nt	-2.4%	-21.4
CNC(C)C#Cc1c(-c2cc(OC)c(OC)c(OC)c2)noc1C (configuration not stated)	?	1.3	14.7µM*	?	-19.2%	7.1
O=C(C1CCN(S(=O)(=O)c2ccccc2)CC1)N1CCN(Cc2ccc3c(c2)OCO3)CC1	nt	1.6	-26.1%	-9.2%	6.8%	-6.7
COc1ccc(C(=O)N2CCc3cc4c(cc3C2C)OCCCO4)cc1 (configuration not stated)	1.58µM*	-0.9	13.1µM*	?	-3.7%	7.2
C=CCN(CC=C)C(=O)c1ccc(OC2CCN(S(=O)(=O)N(C)C)CC2)cc1	-4.0%	53.4*	i	-19.4%	6.5%	87.2*
O=C(C[C@H]1C/C=C\CC[C@@H](Cc2ccc(F)cc2)C(=O)OC[C@H]2CCCN2C1=O)NCCO	9.2%	nt	nt	nt	?	nt
O=C(CSc1n[nH]c(=O)[nH]c1=O)NC1CC1	10.5%	-2.4	4.0%	-19.5%	-1.4%	-15.9
Oc1ccc(/C=N/N2CCN(C3c4ccccc4-c4ccccc43)CC2)cc1O	-3.8%	4.6	?	?	-13.8%	16.9
COC(=O)C1=NN(c2ccc(C)cc2)C2(S1)SC(C(C)=O)=C(C)N2c1ccccc1 (configuration not stated)	12.9%	0.8	nt	10.4µM*	-5.8%	-10.9
SMILES	HCV inh	Cycloheximide cs	Pf growth 96h	Pf growth 48h	AMA1-RON2 inh	Shiga inhibitor
C/C(=N\NC(=O)c1cc(O)cc(O)c1)c1ccc(NC(=O)Cc2ccccc2)cc1	?	21.7*	-12.0%	36.6%	-1.5%	70.2*
CCCCCCOc1ccc(CN2CCN(CCO)CC2)cc1	10µM*	37.7*	nt	102.0%	-14.1%	61.0*
CCOC(=O)C(C)Oc1ccc(C2NC(=O)NC(C)=C2C(=O)Nc2ccccc2C)cc1 (configuration not stated)	21.9%	0.4	?	10.4µM*	2.7%	-0.7
CC1CN(S(=O)(=O)c2ccc(C(=O)N3CCc4ccccc43)cc2)CC(C)O1 (configuration not stated)	18.5%	nt	-23.9%	-20.1%	-6.1%	nt
CCOC(=O)c1cnc2ccc(OC)cc2c1Nc1ccc2c(c1)OCCO2	?	17.2	?	?	?	15.5
NC(=O)CC(NC(=O)c1ccc(Br)cc1)c1ccc(N2CCCCCC2)c([N+](=O)[O-])c1 (configuration not stated)	?	2.0	25.2%	18.7%	-22.7%	-0.9
Cc1[nH]n(C(C)(C)C)c(=O)c1Sc1ccccc1	13.4%	6.4	11.7µM*	-10.8%	17.0%	-9.1
CSc1ccccc1OCc1cc(C(=O)N[C@H]2CCCCNC2=O)no1	2.3%	57.3*	?	?	-14.8%	128.0*
Cc1ccc(S(=O)(=O)N2[C@H](CC(=O)c3ccc(F)cc3)OC[C@@H]2C)cc1	nt	nt	nt	nt	3.2%	nt
CSCCC(NC(=O)c1ccco1)C(=O)Nc1ccc(C)c(S(=O)(=O)N2CCOCC2)c1 (configuration not stated)	-6.0%	nt	-5.3%	?	5.5%	nt
COc1ccc(C)cc1NC(=O)N1CCCc2ccccc21	-4.5%	22.7*	30.6%	-13.7%	-26.5%	74.9*
CCCCN1CN(Cc2ccccc2)CNC1=S	40.6%	-3.4	9.28µM*	-19.7%	-3.0%	-1.7
CCOCCCNC(=O)c1ccc2c(=O)n(Cc3ccc(OC)cc3)c(=O)[nH]c2c1	-8.4%	1.4	56.2%	5.86µM*	3.2%	2.6
O=C(NCCc1csc(-c2ccccc2)n1)c1c(F)cccc1F	?	-0.2	-3.2%	0.2%	1.5%	34.8
COc1ccc(C(=O)Nc2cccc(NC(=O)c3cccs3)c2)cc1OC	?	20.4*	-17.8%	-18.5%	0.3%	23.4*
Cc1csc2nc(CCNS(=O)(=O)c3cccs3)cn12	11.8%	18.1*	84.7%	nt	-2.6%	32.4
CCOC(=O)c1sc2nccc(OC)c2c1N=CN(C)C	-11.4%	16.1	64.5%	422.6%	-0.9%	-12.4
CC1CCC2(CC1)NC(=O)N(CC(=O)c1cn(CCC#N)c3ccccc13)C2=O (configuration not stated)	7.7%	-1.5	?	6.8%	0.0%	22.6
Cc1ccc(OCCn2c(NC(=O)c3ccco3)nc3ccccc32)cc1	2.6%	-2.9	?	2.94µM*	97.0%	-4.9
C[C@@](Cc1ccccc1)(C(=O)O)N1C(=O)c2ccc(C(=O)O)cc2C1=O	nt	13.1	15.9%	20.8%	nt	50.0
CCOC(=O)c1ccccc1N/C=C/C(=O)c1ccccc1	?	nt	nt	nt	17.6%	nt
Cc1ccc(C(NC(=O)CN2C(=O)NC3(CCCC3)C2=O)c2ccccc2)cc1 (configuration not stated)	?	nt	?	?	-2.9%	nt
CCCc1cc(=O)oc2cc3oc(C)c(C)c3cc12	22.4µM*	-4.5	nt	38.8%	-4.6%	-32.5
